This note sets out measurements from PubChem BioAssay (NCATS).

In assay [1] the target is Alpha-galactosidase (Coffea arabica) (UniProt Q42656). The assay is described as follows: Counterscreen for Glucocerebrosidase Inhibitors: qHTS Assay for Coffee Bean alpha-Galactosidase at pH 4.5 (AID 957).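 Also: plate controls were enzyme alone for no effect and no enzyme for full effect.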 To be noted: purified coffee bean alpha-galactosidase, fluorogenic substrate; series mostly up to 76.9 µM. Put shortly:
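Enzyme is added first (2 nM final), then compounds titrated from 0.7 nM to 77 uM, then 80 uM 4-methylumbelliferyl alpha-D-galactopyranoside; after 20 min at room temperature a pH 10 NaOH/glycine stop precedes fluorescence reading at 365/440 nm.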

Assay [2] concerns the target Alpha-galactosidase A (Homo sapiens) (UniProt P06280). The assay is described as follows: Counterscreen for Glucocerebrosidase Inhibitors: qHTS Assay for Human alpha-Galactosidase at pH 4.5 (AID 992). Also: 0% is about no effect. To be noted: purified enzyme, fluorogenic substrate; series mostly up to 76.9 µM. Put shortly: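 Fluorogenic 4-MU alpha-D-galactoside (80 uM) hydrolysis, 2 nM enzyme, pH 4.5 citrate buffer + 0.005% Tween-20; 20 min RT; NaOH/glycine pH 10 stop; Ex365/Em440. Compounds titrated 0.7 nM–77 uM; Hill-equation AC50.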
For orientation: Counterscreens check selectivity or assay interference.

Assay [3] deals with alpha-glucosidase (Oryza sativa, rice) (UniProt Q653V4). Kind of assay: Counterscreen for Glucocerebrosidase Inhibitors: qHTS Assay for Rice alpha-Glucosidase at pH 5.0 (AID 997).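 Also: 0% = full activity with enzyme and -100% = basal without enzyme.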 To be noted: rice alpha-glucosidase enzyme activity; series mostly up to 76.9 µM. In outline:
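Endpoint fluorogenic assay at pH 5.0: compounds (0.7 nM to 77 uM) titrated against 4 nM rice enzyme and 400 uM 4-MU-alpha-glucoside for 20 min at room temperature; NaOH/glycine stop, read ex 365/em 440 nm, Hill-fitted AC50.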

The target in assay [4] is Alpha-galactosidase (Coffea arabica) (UniProt Q42656). Kind of assay: Counterscreen for Glucocerebrosidase Inhibitors: qHTS Assay for Coffee Bean alpha-Galactosidase at pH 5.9 (AID 998).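 Also: plate controls were uninhibited enzyme for no effect and no-enzyme basal signal for full effect.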 Particulars: coffee bean alpha-galactosidase enzyme assay; series mostly up to 76.9 µM. Put shortly:
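In 50 mM citric acid pH 5.9 with 0.005% Tween-20, coffee bean enzyme hydrolyses 80 uM 4-MU alpha-D-galactopyranoside over 20 min at RT. Activity is normalized to controls; AC50 comes from Hill-modelled concentration-response data.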

Assay [5] can be described thus: qHTS Assay for Identification of Small Molecule Agonists for Hypoxia Response Element Signaling Pathway (AID 914; active = well fitted activation curve with a large enough effect in the signal ratio, with a control signal flat, not every such curve was filed as active; the % refers to the signal ratio; also: % of control where 0% means no effect). To be noted: ME-180 (cervical carcinoma) HRE-bla reporter, beta-lactamase ratio, CoCl2, 17 h; activation: stronger effect = higher value. In outline:
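Compounds in a titration series were added to ME-180 reporter cells alongside an EC50 level of CoCl2. After 17 hours, beta-lactamase activity was read as the 460nm/530nm emission ratio of CCF4, giving AC50 values.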
A general note: qHTS replaces the single test concentration by a dilution series.

Unmarked numbers belong to inactive results. Inconclusive results are not listed. Calls of active or inactive are those of the source. Unless noted, calls follow the shape of the dose curve; as a rule, active = well fitted curve in the direction sought with a large enough effect; inconclusive = small, poorly fitted or top-dose-only effect, or another doubt; inactive = no such curve, though single readings can be large; an effect the other way counts as inactive or inconclusive.

Sequence of Alpha-galactosidase (Coffea arabica) (Q42656 whole entry, looked up): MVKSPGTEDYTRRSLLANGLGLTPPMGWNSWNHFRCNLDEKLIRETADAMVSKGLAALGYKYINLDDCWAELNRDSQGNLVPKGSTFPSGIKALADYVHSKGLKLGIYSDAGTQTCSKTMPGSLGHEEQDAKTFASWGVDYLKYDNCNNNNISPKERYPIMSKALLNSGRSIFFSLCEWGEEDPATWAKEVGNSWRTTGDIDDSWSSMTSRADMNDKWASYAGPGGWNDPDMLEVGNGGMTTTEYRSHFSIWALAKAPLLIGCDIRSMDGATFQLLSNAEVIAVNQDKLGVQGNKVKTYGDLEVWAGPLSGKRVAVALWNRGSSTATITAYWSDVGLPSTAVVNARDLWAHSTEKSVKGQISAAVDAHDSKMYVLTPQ
Sequence of Alpha-galactosidase A (Homo sapiens) (P06280 whole entry, looked up): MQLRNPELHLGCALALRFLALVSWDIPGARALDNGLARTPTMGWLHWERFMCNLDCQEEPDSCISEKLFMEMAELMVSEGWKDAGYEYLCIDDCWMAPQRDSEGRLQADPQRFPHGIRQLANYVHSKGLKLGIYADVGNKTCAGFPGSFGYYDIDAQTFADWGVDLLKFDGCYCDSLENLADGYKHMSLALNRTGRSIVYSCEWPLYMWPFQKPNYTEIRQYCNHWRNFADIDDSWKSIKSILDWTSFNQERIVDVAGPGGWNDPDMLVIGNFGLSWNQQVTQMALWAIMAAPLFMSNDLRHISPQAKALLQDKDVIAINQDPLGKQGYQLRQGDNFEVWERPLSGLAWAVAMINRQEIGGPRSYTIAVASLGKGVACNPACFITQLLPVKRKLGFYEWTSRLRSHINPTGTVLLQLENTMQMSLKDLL

As to `C=CCN1CCC2(C)c3cc(O)ccc3C[C@H]1[C@H]2C`, the result in assay [1], in assay [2], in assay [3] and in assay [4] was inactive.
For the compound `CN(C)[C@@H]1C(=O)C(C(N)=O)=C(O)[C@@]2(O)C(=O)C3=C(O)c4c(O)ccc(Cl)c4[C@@](C)(O)C3C[C@@H]12` (stereo not given in full), the activation in assay [5] is 4.51%.
